Out of some 48,000 compounds screened, about 13,000 (27%) showed an effect of 50% or more. The list shows a part of the results.
Test system: Wolbachia pipientis
Test: Anti-Wolbachia Cell-Based Screen
Type: functional
Parameters: scale not given: in the data most compounds retested in dose-response had high values
Settings: 5 µM

SMILES | Percent Effect [%]
Cc1nc(C2CCCN2Cc2nnc(C3CC3)o2)no1 (stereo unspecified) | 5.301
c1cc(CN2CCC(Cc3noc(C4CC4)n3)CC2)c2c(c1)OCO2 | 85.87
Cc1cc(C)n(CC2CN(CC(=O)NC(C3CC3)C3CC3)CCO2)n1 (stereo unspecified) | 97.21
CC(NC(=O)CNCCn1cccn1)c1ccc2c(c1)CCCC2 (stereo unspecified) | 2.456
Cc1cccc(CN2C[C@@H]3COC[C@]3(CNC(=O)C3CCC3)C2)c1.O=C(O)C(F)(F)F | 92.72
OC1(CN2CCCC2)CCCN(Cc2cnc(-c3ccco3)nc2)C1 (stereo unspecified) | -19.31
Cc1nc[nH]c1CN(C)CC1CCCN(CCc2ccc(Cl)cc2)C1 (stereo unspecified) | -5.725
CCc1ccc(CNC(=O)N2CCN(Cc3cc(C)no3)CC2)s1 | 7.686
CC(O)CN1CCN(C(=O)c2cnn(-c3ccccc3F)c2)CC1 (stereo unspecified) | -7.908
O=S1(=O)CCC(N(Cc2nc(-c3ccccn3)no2)Cc2cccs2)C1 (stereo unspecified) | 124.4
CCC(C)(C)NC(=O)c1ncn2c1CN(C)S(=O)(=O)c1ccccc1-2.O=C(O)C(F)(F)F | 117.1
CC(OCC1CC1)C(=O)Nc1ccn(Cc2ccccc2)n1 (stereo unspecified) | -8.999
Nc1nc2c(c(NC3CCCC3)n1)CCN(C(=O)C1CCOC1)CC2 (stereo unspecified) | 4.82
CN1CCOC(CNCc2coc(-c3ccc(Cl)cc3)n2)C1 (stereo unspecified) | 81.44
O=C(NCC(=O)N1CCCc2ccccc21)c1c(O)cc(F)cc1F | 103.6
CC(C(=O)NC1CC1)S(=O)(=O)Cc1noc(C(C)(C)C)n1 (stereo unspecified) | 12.74
Cc1cccc(CN2CCC3(CC2)NC(=O)C[C@H]3c2cnn(C)c2)n1.O=C(O)C(F)(F)F | 84.49
Cn1cnc(S(=O)(=O)NCCCN2CCCCCC2=O)c1Cl | 103.8
Fc1ccc(CN2CCCN(Cc3cscn3)CC2)cc1 | -1.277
CC(C)(C)CC(=O)N[C@@H]1CO[C@H](CNC(=O)c2ccncc2)[C@H]1O | -7.962
CN1CCN(c2cc(CNCc3cccc4c3OCO4)ccn2)CC1 | 11.73
CCC(CNC(=O)c1nc(=O)[nH][nH]1)Oc1cccc(F)c1 (stereo unspecified) | 12.08
c1ncn(Cc2nnc(C3CCN(C4CCOCC4)CC3)n2C2CC2)n1 | -14.43
CC(C)(C)NC(=O)C1CSCN1S(=O)(=O)c1ccc(F)cc1 (stereo unspecified) | 5.212
CC(C)(C)CCN1CCN(Cn2nccc2-c2cccnc2)CC1 | -19.45
CCC(O)CN1CCN(C(=O)CCSC)CC1 (stereo unspecified) | 1.956

SMILES | Percent Effect [%]
O=S(=O)(Nc1cnc(N2CCCC2)nc1)c1ccc(OC(F)(F)F)cc1 | 113.1
Cc1ccc2oc(=O)n(CC(=O)N3CCC4(CC3)CN(C)C(=O)O4)c2c1 | -3.778
Cc1nc(CNC(=O)Cn2nc(-c3ccc(F)cc3)oc2=O)cs1 | -1.04
CN(C)S(=O)(=O)c1ccc(CN2CCC(C(N)=O)CC2)o1 | -3.214
CN(Cc1cccc(CCN)c1)Cc1cccc2ncccc12 | 97.29
CC(=O)NCCC1CCCCN1S(=O)(=O)c1cccc(C#N)c1 (stereo unspecified) | -10.91
CN(C)CCn1c2c(ccc1=O)CC(NCc1cccnc1)CC2.O=C(O)C(F)(F)F.O=C(O)C(F)(F)F.O=C(O)C(F)(F)F (stereo unspecified) | -9.426
CCCc1c(C(=O)NC2CCCC2)nnn1-c1ccc(OC)cc1 | 0.3347
CCN1CCN(C(=O)c2nc(C)n(-c3ccccc3Cl)n2)CC1 | 7.919
O=C(NCCN1CCOCC1)NCc1cccnc1-n1cccn1 | -2.618
O=C(NCc1ccccn1)N1CC=C(c2ccccc2)CC1 | 32.63
Cc1ccc(C#N)c(N2CCCC(c3nccn3Cc3cscn3)C2)n1 (stereo unspecified) | 8.413
Cc1ccc(C(=O)NC2CCCN(CC(N)=O)C2)c(=O)[nH]1 (stereo unspecified) | 108.8
CC1CN(C)CCN1C(=O)c1cnc2c(cnn2C2CCCC2)c1 (stereo unspecified) | 101.7
COCCCNC(=O)Nc1ccc(OCc2noc(C3CC3)n2)cc1 | 4.086
Cn1cc(CN(CC2(O)CCNC2)C2CCCCC2)cn1 (stereo unspecified) | 118.9
CCC(C(=O)NCc1ccncc1)N(c1ccc(F)cc1)S(C)(=O)=O (stereo unspecified) | -11.09
CC(CNC(=O)c1ccc(Cl)cc1I)N1CCCC1 (stereo unspecified) | -14.44
COCCN1CCOCC2(CCCN(Cc3ccc(C)o3)C2)C1.O=C(O)C(F)(F)F.O=C(O)C(F)(F)F (stereo unspecified) | 4.497
Cl.Cl.c1ccc(NCc2cn3c(n2)CNCC3)nc1 | 6.135
COc1cccc(-n2nnc(C(=O)N3CCNC(=O)C3)c2C)c1 | 2.603
CC(c1ccco1)n1cc(-c2cc(CN3CCCC3)cs2)nn1 (stereo unspecified) | 21.85
O=C(NCCn1ccnc1-c1cc2n(n1)CCCNC2)c1ccncc1 | -0.5813
CCNC(=O)[C@@H]1C[C@H](N)CN1C(=O)CCc1ccccc1Cl | -6.305
COc1ncccc1-c1cc(C(=O)NC2CC2)ccn1 | 1.183
